Assay results as given in PubChem BioAssay (NCATS).
Results filed as inconclusive are left out. Activity calls are given as the source filed them. Unless noted, the call rests on the fitted dose curve; in most records, active means well fitted curve in the direction sought with a large enough effect; inconclusive means small, poorly fitted or top-dose-only effect, or another doubt; inactive means no such curve, though single readings can be large; an effect the other way counts as inactive or inconclusive.

Legend:
MKL-2 = test: qHTS assay to identify novel small-molecules to repurpose for Merkel cell carcinoma treatment (AID 1296009); conditions: MCC and control cell lines, CellTiter-Glo viability, 72 h; series mostly up to 46 µM; further: nearly all actives have a fitted effect of over 60% in size
How it was run: (§1)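 After compound transfer in DMSO, plates were kept 72 hr at 37 degree celsius. Luminescent ATP signal from CellTiter-Glo served as viability measure, normalized against DMSO and no-cell controls.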

NIH3T3 = test: as above; conditions: MCC and control cell lines, CellTiter-Glo viability, 72 h; at 44.8 µM (top of the series) unless noted
How it was run: as §1

UISO = test: as above; conditions: MCC and control cell lines, CellTiter-Glo viability, 72 h; series mostly up to 46 µM
How it was run: as §1

WaGa = test: as above; conditions: MCC and control cell lines, CellTiter-Glo viability, 72 h; series mostly up to 46 µM
How it was run: as §1

C33A = test: Primary qHTS to identify gynecologic anti-cancer compounds using libraries of approved drugs and bioactive compounds (AID 1345084); conditions: Gynecologic cancer cell panel viability, ATPlite luminescence, 48 h; series mostly up to 57.5 µM; further: on the % scale 0 is the no-effect control and ±100 the full control effect; nearly all actives have a fitted effect of over 55% in size
How it was run: (§2)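 Cytotoxicity screen measuring ATP content by luciferase luminescence. Each compound is applied at five concentrations for 48 h at 37 C with 5% CO2.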

CAOV3 = test: as above; conditions: Gynecologic cancer cell panel viability, ATPlite luminescence, 48 h; series mostly up to 57.5 µM
How it was run: as §2

CASKI = test: as above; conditions: Gynecologic cancer cell panel viability, ATPlite luminescence, 48 h; series mostly up to 57.5 µM
How it was run: as §2

Es-2 = test: as above; conditions: Gynecologic cancer cell panel viability, ATPlite luminescence, 48 h; series mostly up to 57.5 µM
How it was run: as §2

HeLa = test: as above; conditions: Gynecologic cancer cell panel viability, ATPlite luminescence, 48 h; series mostly up to 57.5 µM
How it was run: as §2

Hek293T = test: as above; conditions: Gynecologic cancer cell panel viability, ATPlite luminescence, 48 h, control line for the selectivity index; series mostly up to 57.5 µM
How it was run: as §2

JEG-3 = test: as above; conditions: Gynecologic cancer cell panel viability, ATPlite luminescence, 48 h; series mostly up to 57.5 µM
How it was run: as §2

OV90 = test: as above; conditions: Gynecologic cancer cell panel viability, ATPlite luminescence, 48 h; series mostly up to 57.5 µM
How it was run: as §2

PA-1 = test: as above; conditions: Gynecologic cancer cell panel viability, ATPlite luminescence, 48 h; series mostly up to 57.5 µM
How it was run: as §2

SKOV3 = test: as above; conditions: Gynecologic cancer cell panel viability, ATPlite luminescence, 48 h; series mostly up to 57.5 µM
How it was run: as §2

Tov-21-G = test: as above; conditions: Gynecologic cancer cell panel viability, ATPlite luminescence, 48 h; series mostly up to 57.5 µM
How it was run: as §2

Tov112D = test: as above; conditions: Gynecologic cancer cell panel viability, ATPlite luminescence, 48 h; series mostly up to 57.5 µM
How it was run: as §2

[1] = Drug repurposing screens with cells derived from glioblastoma tumor samples (AID 1345199); conditions: GBM patient neurospheres viability, ATP luminescence, 48 h; further: nearly all actives have a fitted effect of over 40% in size; further: potency means the concentration at half of the fitted maximal effect; on activity, negative = cell killing: on the % scale 0 is the no-effect control and ±100 the full control effect
How it was run: (§3)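 Four patient lines of CD133+ GBM neurospheres were screened at several concentrations; hits were retested in those lines plus three slower-growing GBM lines, using 48-hour treatment and ATP-based viability.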

astro = test: as above; conditions: viability, ATP luminescence, 48 h; series mostly up to 45.9 µM
How it was run: as §3

[2] = target: Nuclear receptor subfamily 1 group I member 2 (Rattus norvegicus) (UniProt Q9R1A7); test: qHTS assay for small molecule activators of the rat pregnane X receptor (rPXR) signaling pathway (AID 651751; call rule not given here; further: 0% is about no effect); conditions: rPXR reporter cells, luciferase (One-Glo), 24 h
Chain of Nuclear receptor subfamily 1 group I member 2 (Rattus norvegicus) (Q9R1A7 whole entry, looked up): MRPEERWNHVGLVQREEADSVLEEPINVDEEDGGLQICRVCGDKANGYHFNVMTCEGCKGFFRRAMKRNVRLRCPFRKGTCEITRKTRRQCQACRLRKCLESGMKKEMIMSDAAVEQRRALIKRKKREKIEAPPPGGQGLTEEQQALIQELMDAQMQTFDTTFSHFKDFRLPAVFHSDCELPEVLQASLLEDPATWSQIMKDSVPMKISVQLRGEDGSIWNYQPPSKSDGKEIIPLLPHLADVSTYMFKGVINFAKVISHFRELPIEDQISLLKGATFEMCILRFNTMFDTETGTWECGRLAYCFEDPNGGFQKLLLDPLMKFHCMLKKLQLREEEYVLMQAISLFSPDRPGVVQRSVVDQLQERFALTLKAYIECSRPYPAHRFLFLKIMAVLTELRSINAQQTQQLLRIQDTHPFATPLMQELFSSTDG

[3] = at 46.1 µM (top of the series), tumour line C
[4] = at 45.9 µM (top of the series), tumour line B
[5] = at 45.9 µM (top of the series), tumour line D
[6] = at 46 µM (top of the series), tumour line A

O=Cc1ccccc1C=O
active: Potency ([1]; tumour line D) 35.5 µM
inactive: Potency (MKL-2) | outcome (NIH3T3) | Potency (UISO) | Potency (WaGa) | Potency (C33A) | Potency (CAOV3) | Potency (CASKI) | Potency (Es-2) | Potency (HeLa) | Potency (Hek293T) | Potency (JEG-3) | Potency (OV90) | Potency (PA-1) | Potency (SKOV3) | Potency (Tov-21-G) | Potency (Tov112D) | activity, negative = cell killing [1, 3] -17%

C[C@@H]1CCN(C(=O)[C@H](CCCN=C(N)N)NS(=O)(=O)c2cccc3c2NC[C@H](C)C3)[C@@H](C(=O)O)C1
inactive: Potency (MKL-2) | outcome (NIH3T3) | Potency (UISO) | Potency (WaGa) | Potency (C33A) | Potency (CAOV3) | Potency (CASKI) | Potency (Es-2) | Potency (HeLa) | Potency (Hek293T) | Potency (JEG-3) | Potency (OV90) | Potency (PA-1) | Potency (SKOV3) | Potency (Tov-21-G) | Potency (Tov112D) | activity, negative = cell killing [1, 4] 7.31% | activity, negative = cell killing [1, 5] -6.42% | activity, negative = cell killing [1, 6] -6.41% | activity, negative = cell killing [1, 3] -2.45% | Potency (astro)

NCC(=O)CCC(=O)O
inactive: Potency (MKL-2) | outcome (NIH3T3) | Potency (UISO) | Potency (WaGa) | Potency (C33A) | Potency (CAOV3) | Potency (CASKI) | Potency (Es-2) | Potency (HeLa) | Potency (Hek293T) | Potency (JEG-3) | Potency (OV90) | Potency (PA-1) | Potency (SKOV3) | Potency (Tov-21-G) | Potency (Tov112D) | activity, negative = cell killing [1, 4] -16.2% | activity, negative = cell killing [1, 5] -11% | activity, negative = cell killing [1, 6] -11% | activity, negative = cell killing [1, 3] -6.71% | Potency (astro)

CC12CCC(CC1)C(C)(C)O2
inactive: Potency (MKL-2) | outcome (NIH3T3) | Potency (UISO) | Potency (WaGa) | Potency (C33A) | Potency (CAOV3) | Potency (CASKI) | Potency (Es-2) | Potency (HeLa) | Potency (Hek293T) | Potency (JEG-3) | Potency (OV90) | Potency (PA-1) | Potency (SKOV3) | Potency (Tov-21-G) | Potency (Tov112D) | activity, negative = cell killing [1, 4] -7.94% | activity, negative = cell killing [1, 5] 5.35% | activity, negative = cell killing [1, 3] -12.5% | Potency (astro) | max response [2] 2.12%

c1ccc(CN(CC2=NCCN2)c2ccccc2)cc1
inactive: Potency (MKL-2) | outcome (NIH3T3) | Potency (UISO) | Potency (WaGa) | Potency (C33A) | Potency (CAOV3) | Potency (CASKI) | Potency (Es-2) | Potency (HeLa) | Potency (Hek293T) | Potency (JEG-3) | Potency (OV90) | Potency (PA-1) | Potency (SKOV3) | Potency (Tov-21-G) | Potency (Tov112D) | activity, negative = cell killing [1, 4] -15.8% | activity, negative = cell killing [1, 5] -19.1% | activity, negative = cell killing [1, 3] -20.7% | Potency (astro)
